Laboratory results from the OligoGym collection.

Target: GPX2
Assay: pooled miR-30 sensor sort-seq; sequence = guide strand
Conditions: shRNA
Note: reference of the scale not given here.

Sequence | sensor-assay potency score (higher = more potent)
TCACATTTTTGGACAAGGGTGA | 0.0993
TTGATGTCAGGCTCAATGTTGA | -0.614
TTTTGGACAAGGGTGAAGGTGG | -0.672
TTCCAGGCCACATCTGAGCGGC | -0.521
TATGAGGAACTTCTCAAAGTTC | -1.27

Target: GRAMD1B
Assay: as above
Conditions: shRNA

Sequence | sensor-assay potency score (higher = more potent)
TAACACATTATACCAACTCTGG | -0.853
TTCTTGGAGCCTTAGACCCTGC | -0.896
TTGTAGAAGAGCATCATGTTAA | -0.883
TACATGGTCTGTGTCTCCCTGA | 0.155
AACATCATCATATATGTCCTAT | -0.649
TTGTCATTGAAGTCCAGTGAAG | -1.36
TTTTTGGAGCTCAGTATCGTGG | -1.12
TTTTCTTCACTTTCCGACGTGT | 0.0883
TTGTCTGTGCATCTCAGCCAAA | -1.36
TTGTGTAGAAGTAGTCATGGTA | 0.548
TTGGTCTCTATGCTGCTCTTGG | -0.389
TATCGTGGTACTTTTGTTGGGA | 0.623

Target: GRAMD1C
Assay: as above
Conditions: shRNA

Sequence | sensor-assay potency score (higher = more potent)
TTGCTATAGAAACATAGCCAGT | -1.61
TAACAAATCTGATTCAAGCTGT | 0.354
TACATCTTCCTGTAAGTCGGTG | -0.625
TATTCTTCTGAATAGTTTCTGC | -0.573
TTCATTTTTATTCAAGTCCAGT | -0.865
TAACTCTTGAAAAAATATCTGA | -0.51
TATAAAGCAACTTACTTCGATA | -0.838
TAGTCCTCCAAAGAACTCCAGG | -0.901
TTATTTAGTAGATCAAACGTTT | -0.243
TTTTGATGAATTTCCATCGAAT | -0.801
ATAATCATCATCAACATGCAGA | 0.0723
TTGATAGTCAGTACACTTGTAC | 0.115

Target: GRHL3
Assay: as above
Conditions: shRNA

Sequence | sensor-assay potency score (higher = more potent)
TTGACTAAGATTCCTCGCTTGC | -0.416
TTTTCTAGGTACGTCTTCCAGG | -0.466
TTCTTCTTGAGCAAATCTGGGT | -0.605
TTGCATTTCTTGTAGACTTTGT | -0.218
TTTAGCAGCCGCACAGACCTGA | -0.237
TAGGTCGTCTCATTGCCCCTGA | 0.415
TTTGTGGCAGCTGTCAACGGGT | -0.745
TTTTGTGAGGAAAAGTCTGTGC | -0.211
TATTCTTCTTGAGCAAATCTGG | -0.748
TAGTGTAAGAGAATTTCTGCAA | 0.49
TCACAGAAGATCTTGATCTGGC | 0.419
